According to PubChem BioAssay (NCATS):
Inconclusive results are not listed. The source made the active and inactive calls. The call rests on the fitted dose curve; in most records, active means well fitted curve in the direction sought with a large enough effect; inconclusive means small, poorly fitted or top-dose-only effect, or another doubt; inactive means no such curve, though single readings can be large; an effect the other way counts as inactive or inconclusive.

Columns and labels:
[1] = Cell Viability - LYMP2-021 (AID 974);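 further: compound exposure lasts 24 hours at 37 °C; nearly all actives have a fitted effect of over 55% in size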
Summary of the method: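 Concentration-response cytotoxicity in a human lymphoblastoid line: 24 hr treatment at 37 C in complete culture medium, tetraoctylammonium bromide as positive control, luminescent ATP quantitation as viability measure.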

[2] = Cell Viability - LYMP2-023 (AID 975);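 further: cellular ATP measured by luciferase luminescence as viability proxy; cells exposed to compound for 24 hours at 37 °C; nearly all actives have a fitted effect of over 55% in size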
Summary of the method: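 Concentration-dependent drop in intracellular ATP measures acute cytotoxicity in a human lymphoblastoid line treated for 24 hours in complete culture medium. AC50 values are taken from Hill-equation fits of qHTS data.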

[3] = Cell Viability - LYMP2-025 (AID 976)
Summary of the method: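 In qHTS format, LYMP2-025 lymphoblastoid cells in complete culture medium received compound for 24 hr; ATP-based CellTiter-Glo signal gave viability, with AC50 derived by Hill equation.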

[4] = Cell Viability - LYMP2-002 (AID 977)
Summary of the method: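 Luminescent ATP readout (CellTiter-Glo, 30 min room temperature) after 24 h compound exposure at 37 C of a human lymphoblastoid line, 2500 cells/well. AC50 values derived by standard Hill fitting of qHTS concentration-response data.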

[5] = Cell Viability - LYMP2-006 (AID 978);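 further: cells exposed to compound for 24 hours; nearly all actives have a fitted effect of over 60% in size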
Summary of the method: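 qHTS, 1536-well; 2500 cells/well, 5 hr 37 C; cpd 24 hr 37 C; CellTiter-Glo 30 min RT; luminescence. Tetraoctylammonium bromide pos. ctrl. AC50 via Hill eqn.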

[6] = Cell Viability - LYMP2-007 (AID 979);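 further: cells exposed to compound for 24 h before reading; nearly all actives have a fitted effect of over 60% in size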
Summary of the method: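 Acute toxicity is scored as a concentration-dependent fall in intracellular ATP in human lymphoblastoid cells treated 24 hr at 37 C, measured by luciferase luminescence; Hill-equation modelling yields AC50.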

[7] = Cell Viability - LYMP2-008 (AID 980); further: nearly all actives have a fitted effect of over 60% in size
Summary of the method: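 Acute cytotoxicity is scored as concentration-dependent loss of cellular ATP in a human lymphoblastoid line after 24 hr treatment at 37 C. ATP is quantified by luciferase luminescence.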

[8] = Cell Viability - LYMP2-010 (AID 981);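 further: cells exposed to compound for 24 hours at 37 °C; nearly all actives have a fitted effect of over 55% in size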
Summary of the method: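 Acute toxicity is scored as a concentration-dependent loss of cellular ATP in human lymphoblastoid cells after 24 hr compound exposure in complete medium. Tetraoctylammonium bromide is the positive control.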

[9] = Cell Viability - LYMP2-012 (AID 982);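 further: cellular ATP by luciferase luminescence where a drop means cytotoxicity; cells exposed to compound for one day before reading; nearly all actives have a fitted effect of over 55% in size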
[10] = Cell Viability - LYMP2-014 (AID 983); further: nearly all actives have a fitted effect of over 50% in size
Summary of the method: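 Decrease in intracellular ATP after 24 hr treatment at 37 C, measured by luciferase luminescence, indicated cytotoxicity. Concentration-response data were fitted with the standard Hill equation to give AC50.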

[11] = Cell Viability - LYMP2-016 (AID 984)
Summary of the method: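 qHTS, 1536-well: 2500 LYMP2-016 cells/well, 5 hr 37 C, compound added, 24 hr 37 C, CellTiter-Glo 30 min RT, luminescence. Tetraoctylammonium bromide positive control. AC50 via Hill fit.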

[12] = Cell Viability - LYMP2-018 (AID 985);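 further: compound exposure lasted 24 hr at 37 °C; nearly all actives have a fitted effect of over 50% in size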
Summary of the method: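 Acute cytotoxicity is scored as a concentration-dependent drop in intracellular ATP after 24 hr exposure of the lymphoblastoid line in complete culture medium, measured by luciferase luminescence. Potency is expressed as AC50 from Hill modelling.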

[13] = Cell Viability - LYMP2-020 (AID 986); further: nearly all actives have a fitted effect of over 55% in size
Summary of the method: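 Acute cytotoxicity in a human lymphoblastoid line is scored as a concentration-dependent fall in cellular ATP after 24 hr at 37 C in complete medium. The positive control is tetraoctylammonium bromide, and potency is given as Hill-fit AC50.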

[14] = Cell Viability - LYMP2-022 (AID 987); further: nearly all actives have a fitted effect of over 55% in size
Summary of the method: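 Acute toxicity in a human lymphoblastoid line is scored as decreased intracellular ATP after 24 hr compound treatment at 37 C. ATP is measured by CellTiter-Glo luminescence; curves are fitted with the Hill equation to give AC50.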

[15] = Cell Viability - LYMP2-024 (AID 988); further: nearly all actives have a fitted effect of over 60% in size
Summary of the method: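 Acute toxicity is measured as concentration-dependent loss of intracellular ATP in a human lymphoblastoid line treated 24 hours at 37 C. Luciferase luminescence quantifies ATP; AC50 values come from standard Hill-equation modelling.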

[16] = Cell Viability - LYMP2-026 (AID 989); further: nearly all actives have a fitted effect of over 50% in size
Summary of the method: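 Concentration-dependent loss of intracellular ATP in human lymphoblastoid cells after 24 hr at 37 C, quantified by luciferase luminescence. AC50 derived from standard Hill equation.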

[17] = Cell Viability - LYMP1-002 - Assay at 24 hr (AID 993)
Summary of the method: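 qHTS, LYMP1-002 lymphoblastoid, 24 h cpd, 37 C, CellTiter-Glo ATP luminescence; AC50 via Hill eq.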

[18] = Cell Viability - LYMP1-002 - Assay at 40 hr (AID 994); further: nearly all actives have a fitted effect of over 60% in size
Summary of the method: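 Viability in the human lymphoblastoid line was measured as intracellular ATP via CellTiter-Glo after 40 hr compound exposure. Tetraoctylammonium bromide served as positive control.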

CP297 = assay: qHTS profiling for inhibitors of Plasmodium falciparum proliferation (AID 504749); further: nearly all actives have a fitted effect of over 60% in size; conditions: P. falciparum in erythrocytes, SYBR Green DNA, 72 h; series mostly up to 12.8 µM
Summary of the method: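 P. falciparum-infected erythrocytes (0.3% parasitemia, 2.5% hematocrit final) were exposed to compounds for 72 h at 37 C in 5% CO2, then lysed with SYBR Green buffer overnight at room temperature; parasite DNA fluorescence was normalized to artemisinin and DMSO controls.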

[19] = target: Nuclear receptor subfamily 1 group I member 3 (Homo sapiens) (UniProt Q14994); assay: Primary qHTS for agonist of constitutive androstane receptor (CAR) against the NCATS DSHEA and TCM libraries (AID 1794839);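 further: HepG2 cells expressing human CAR with a CYP2B6 reporter plus PK11195 antagonist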
Summary of the method: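 Luminescence from ONE-Glo luciferase was the agonist read-out in HepG2-CYP2B6-hCAR cells exposed 24 h to test substances. Wells also held the CAR antagonist PK11195 at 0.75 µM final. Viability was by CellTiter-Fluor fluorescence.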

Measured: Potency

Sequence of Nuclear receptor subfamily 1 group I member 3 (Homo sapiens) (Q14994 whole entry, looked up): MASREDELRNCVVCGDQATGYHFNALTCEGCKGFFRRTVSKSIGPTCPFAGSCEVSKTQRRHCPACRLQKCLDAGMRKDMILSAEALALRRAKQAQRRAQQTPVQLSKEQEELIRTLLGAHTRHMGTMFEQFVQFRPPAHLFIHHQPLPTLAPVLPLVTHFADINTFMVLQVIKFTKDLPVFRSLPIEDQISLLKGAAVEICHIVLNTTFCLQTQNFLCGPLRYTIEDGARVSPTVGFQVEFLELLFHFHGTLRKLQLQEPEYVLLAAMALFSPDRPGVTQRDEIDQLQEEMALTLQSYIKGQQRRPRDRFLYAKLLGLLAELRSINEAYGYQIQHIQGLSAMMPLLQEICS

C=CC(C)(O)CCC=C(C)C (stereo not given)
not listed: CP297 | [19]
inactive: all other assays above

COS(C)(=O)=O
not listed: CP297 | [19]
inactive: all other assays above

O=C(Cc1cccs1)NC1C(=O)N2C(C(=O)[O-])=C(C[n+]3ccccc3)CSC12 (stereo not given)
inactive: CP297

CN1[C@@H]2CC[C@H]1CC(OC(=O)[C@@H](O)c1ccccc1)C2 (stereo not given in full)
inactive: CP297

COc1ccc2ccc(=O)oc2c1
inactive: [19]

C=C(C)[C@H]1CC=C(C)C(=O)C1
not listed: CP297
inactive: all other assays above

O=C(/C=C/c1ccc(O)c(O)c1)OC(Cc1ccc(O)c(O)c1)C(=O)O (stereo not given)
inactive: [19]

C[N+](C)(C)CC(O)CC(=O)O (stereo not given)
inactive: CP297

C[C@@H]1CCC[C@H](C)N1NC(=O)c1ccc(Cl)c(S(N)(=O)=O)c1
inactive: CP297

Cc1occc(=O)c1O
not listed: CP297 | [19]
inactive: all other assays above

C=C[C@](C)(O)CCC=C(C)C
inactive: [19]
